In the supplement of paper PMC11732987, “Enantioselective OTUD7B fragment discovery through chemoproteomics screening and high-throughput optimisation” (Communications Chemistry, 2025):

Key:
Assay in all cases: log2 ratio of Biotin-Ahx-Ub-VS probe labelling (fragment/DMSO); higher = less target engagement (more negative = stronger competition), active = hit call of the paper (q ≤ 0.05, log2 ratio ≤ -1)
Settings in all cases: compound concentration: 200 uM; treatment time: 3 h
USP19 = molecular target: T1, USP19 (UniProt O94966)
T1 sequence (whole entry): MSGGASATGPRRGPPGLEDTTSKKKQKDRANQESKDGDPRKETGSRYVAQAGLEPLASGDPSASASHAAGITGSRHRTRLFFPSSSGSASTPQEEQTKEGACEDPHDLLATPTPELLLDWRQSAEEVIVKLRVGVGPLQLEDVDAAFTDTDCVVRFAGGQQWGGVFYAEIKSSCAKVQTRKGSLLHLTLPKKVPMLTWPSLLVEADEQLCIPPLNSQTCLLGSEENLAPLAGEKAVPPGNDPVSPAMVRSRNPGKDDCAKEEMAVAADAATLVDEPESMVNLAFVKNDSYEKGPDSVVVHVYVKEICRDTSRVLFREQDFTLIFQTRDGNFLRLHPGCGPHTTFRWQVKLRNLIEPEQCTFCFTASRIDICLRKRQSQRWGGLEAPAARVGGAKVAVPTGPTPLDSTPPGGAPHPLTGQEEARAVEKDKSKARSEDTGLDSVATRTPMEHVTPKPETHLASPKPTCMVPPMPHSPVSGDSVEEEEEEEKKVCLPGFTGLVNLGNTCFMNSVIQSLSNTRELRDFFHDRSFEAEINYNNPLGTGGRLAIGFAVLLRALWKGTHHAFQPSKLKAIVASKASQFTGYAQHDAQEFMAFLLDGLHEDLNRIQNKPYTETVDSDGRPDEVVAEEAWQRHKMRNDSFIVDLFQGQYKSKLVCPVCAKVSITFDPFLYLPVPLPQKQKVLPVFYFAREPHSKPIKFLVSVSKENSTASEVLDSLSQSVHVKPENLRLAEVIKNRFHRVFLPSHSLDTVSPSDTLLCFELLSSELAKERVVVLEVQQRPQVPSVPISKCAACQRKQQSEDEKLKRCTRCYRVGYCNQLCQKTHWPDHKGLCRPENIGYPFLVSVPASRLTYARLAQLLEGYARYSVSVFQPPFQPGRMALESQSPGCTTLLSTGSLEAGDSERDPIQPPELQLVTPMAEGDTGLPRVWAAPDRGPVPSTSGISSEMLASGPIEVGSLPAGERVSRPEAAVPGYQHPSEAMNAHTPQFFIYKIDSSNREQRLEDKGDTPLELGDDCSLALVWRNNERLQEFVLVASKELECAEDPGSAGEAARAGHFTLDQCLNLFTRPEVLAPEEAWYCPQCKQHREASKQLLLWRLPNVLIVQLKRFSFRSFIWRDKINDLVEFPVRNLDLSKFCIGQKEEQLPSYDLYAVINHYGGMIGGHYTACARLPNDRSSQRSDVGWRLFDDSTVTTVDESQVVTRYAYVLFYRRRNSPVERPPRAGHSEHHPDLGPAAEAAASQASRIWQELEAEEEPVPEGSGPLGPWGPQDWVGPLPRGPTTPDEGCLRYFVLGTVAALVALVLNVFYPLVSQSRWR
Summary of the method: (§1)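 Labelled DUBs from HEK293T lysate were NeutrAvidin-enriched, digested with LysC and trypsin, and run by diaPASEF LC-MS/MS. Before that, each 495 µg sample in Tris/CHAPS/IGEPAL buffer with protease inhibitors was treated in triplicate with fragment at 200 µM or vehicle for 3 h, then with Biotin-Ahx-Ub-VS at 0.5 µM final for 1 h. Values are average log2 ratios of fragment over vehicle by unpaired t-test, based on global-median-normalised Spectronaut label-free quantities from proteins with ≥2 unique peptides.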

USP22 = molecular target: T2, USP22 (UniProt Q9UPT9)
T2 sequence (whole entry): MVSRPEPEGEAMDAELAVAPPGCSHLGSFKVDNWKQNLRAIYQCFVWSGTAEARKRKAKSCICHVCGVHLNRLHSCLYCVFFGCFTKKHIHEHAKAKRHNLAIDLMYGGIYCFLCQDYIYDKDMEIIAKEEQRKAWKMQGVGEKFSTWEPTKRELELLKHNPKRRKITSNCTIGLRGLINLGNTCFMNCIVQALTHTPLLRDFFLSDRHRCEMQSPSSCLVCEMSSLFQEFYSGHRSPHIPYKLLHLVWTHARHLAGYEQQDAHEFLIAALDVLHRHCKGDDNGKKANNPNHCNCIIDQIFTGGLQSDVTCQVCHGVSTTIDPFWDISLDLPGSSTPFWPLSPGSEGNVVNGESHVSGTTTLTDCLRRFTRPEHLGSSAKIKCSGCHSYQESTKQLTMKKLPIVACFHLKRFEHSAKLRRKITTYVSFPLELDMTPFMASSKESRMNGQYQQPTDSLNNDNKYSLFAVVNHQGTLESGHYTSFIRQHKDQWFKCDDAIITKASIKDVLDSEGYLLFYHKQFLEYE
Summary of the method: as §1

USP24 = USP24 (UniProt Q9UPU5)
Summary of the method: as §1

USP25 = molecular target: T3, USP25 (UniProt Q9UHP3)
T3 sequence (whole entry): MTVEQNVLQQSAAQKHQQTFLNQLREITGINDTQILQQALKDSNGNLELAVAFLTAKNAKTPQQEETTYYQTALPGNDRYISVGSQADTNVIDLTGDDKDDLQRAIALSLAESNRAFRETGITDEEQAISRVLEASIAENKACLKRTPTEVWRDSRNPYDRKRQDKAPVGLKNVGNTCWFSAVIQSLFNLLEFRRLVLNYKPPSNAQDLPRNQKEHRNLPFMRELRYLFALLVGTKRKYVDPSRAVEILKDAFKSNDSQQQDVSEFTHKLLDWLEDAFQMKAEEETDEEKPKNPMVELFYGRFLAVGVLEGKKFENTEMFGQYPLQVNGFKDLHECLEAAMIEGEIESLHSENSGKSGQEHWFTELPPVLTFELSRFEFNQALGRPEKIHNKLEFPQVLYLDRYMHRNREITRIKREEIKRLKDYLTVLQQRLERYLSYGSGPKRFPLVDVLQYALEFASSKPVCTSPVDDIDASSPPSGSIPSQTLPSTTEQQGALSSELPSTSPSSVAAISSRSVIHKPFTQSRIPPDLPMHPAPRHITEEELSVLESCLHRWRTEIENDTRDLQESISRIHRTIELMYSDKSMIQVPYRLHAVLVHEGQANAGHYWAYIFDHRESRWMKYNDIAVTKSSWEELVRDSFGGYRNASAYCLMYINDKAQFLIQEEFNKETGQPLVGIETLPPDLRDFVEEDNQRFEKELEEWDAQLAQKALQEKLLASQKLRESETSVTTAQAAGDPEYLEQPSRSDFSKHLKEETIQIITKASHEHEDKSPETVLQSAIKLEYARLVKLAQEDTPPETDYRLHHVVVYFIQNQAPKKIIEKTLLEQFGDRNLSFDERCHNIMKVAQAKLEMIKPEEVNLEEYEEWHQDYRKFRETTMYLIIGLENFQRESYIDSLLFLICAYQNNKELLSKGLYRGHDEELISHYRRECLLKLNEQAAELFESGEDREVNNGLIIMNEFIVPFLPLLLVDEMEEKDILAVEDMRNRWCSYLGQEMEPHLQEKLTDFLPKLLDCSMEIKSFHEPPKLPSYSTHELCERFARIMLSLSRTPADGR
Summary of the method: as §1

USP28 = molecular target: T4, USP28 (UniProt Q96RU2)
T4 sequence (whole entry): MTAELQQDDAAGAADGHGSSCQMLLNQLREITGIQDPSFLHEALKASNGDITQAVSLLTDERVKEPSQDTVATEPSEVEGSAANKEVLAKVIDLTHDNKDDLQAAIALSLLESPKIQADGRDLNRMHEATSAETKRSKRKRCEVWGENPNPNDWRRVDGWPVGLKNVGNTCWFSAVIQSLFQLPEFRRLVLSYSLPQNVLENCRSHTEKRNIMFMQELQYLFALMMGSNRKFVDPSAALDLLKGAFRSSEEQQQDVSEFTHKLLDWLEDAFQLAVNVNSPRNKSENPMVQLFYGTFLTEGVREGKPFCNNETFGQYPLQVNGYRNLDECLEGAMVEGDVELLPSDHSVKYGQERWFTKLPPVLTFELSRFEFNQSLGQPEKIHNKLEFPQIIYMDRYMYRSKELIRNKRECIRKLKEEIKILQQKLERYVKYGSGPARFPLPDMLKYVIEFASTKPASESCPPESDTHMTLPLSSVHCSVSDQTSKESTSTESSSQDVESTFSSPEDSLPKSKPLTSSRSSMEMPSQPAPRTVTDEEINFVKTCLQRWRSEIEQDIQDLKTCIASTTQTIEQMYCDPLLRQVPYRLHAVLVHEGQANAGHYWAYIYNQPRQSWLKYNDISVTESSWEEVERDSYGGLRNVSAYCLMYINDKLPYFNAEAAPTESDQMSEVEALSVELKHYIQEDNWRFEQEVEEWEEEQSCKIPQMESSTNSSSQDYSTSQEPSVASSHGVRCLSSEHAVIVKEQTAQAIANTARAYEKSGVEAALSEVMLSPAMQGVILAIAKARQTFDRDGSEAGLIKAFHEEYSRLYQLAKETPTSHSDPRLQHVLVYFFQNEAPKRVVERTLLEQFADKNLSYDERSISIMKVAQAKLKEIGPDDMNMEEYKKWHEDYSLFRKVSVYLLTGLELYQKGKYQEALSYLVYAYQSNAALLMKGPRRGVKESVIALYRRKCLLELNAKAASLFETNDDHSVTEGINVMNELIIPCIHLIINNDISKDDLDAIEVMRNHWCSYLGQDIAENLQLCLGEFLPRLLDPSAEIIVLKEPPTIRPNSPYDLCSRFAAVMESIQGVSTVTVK
Summary of the method: as §1

Measured: log2 ratio of Biotin-Ahx-Ub-VS probe labelling

USP24, sequence (Q9UPU5 whole entry): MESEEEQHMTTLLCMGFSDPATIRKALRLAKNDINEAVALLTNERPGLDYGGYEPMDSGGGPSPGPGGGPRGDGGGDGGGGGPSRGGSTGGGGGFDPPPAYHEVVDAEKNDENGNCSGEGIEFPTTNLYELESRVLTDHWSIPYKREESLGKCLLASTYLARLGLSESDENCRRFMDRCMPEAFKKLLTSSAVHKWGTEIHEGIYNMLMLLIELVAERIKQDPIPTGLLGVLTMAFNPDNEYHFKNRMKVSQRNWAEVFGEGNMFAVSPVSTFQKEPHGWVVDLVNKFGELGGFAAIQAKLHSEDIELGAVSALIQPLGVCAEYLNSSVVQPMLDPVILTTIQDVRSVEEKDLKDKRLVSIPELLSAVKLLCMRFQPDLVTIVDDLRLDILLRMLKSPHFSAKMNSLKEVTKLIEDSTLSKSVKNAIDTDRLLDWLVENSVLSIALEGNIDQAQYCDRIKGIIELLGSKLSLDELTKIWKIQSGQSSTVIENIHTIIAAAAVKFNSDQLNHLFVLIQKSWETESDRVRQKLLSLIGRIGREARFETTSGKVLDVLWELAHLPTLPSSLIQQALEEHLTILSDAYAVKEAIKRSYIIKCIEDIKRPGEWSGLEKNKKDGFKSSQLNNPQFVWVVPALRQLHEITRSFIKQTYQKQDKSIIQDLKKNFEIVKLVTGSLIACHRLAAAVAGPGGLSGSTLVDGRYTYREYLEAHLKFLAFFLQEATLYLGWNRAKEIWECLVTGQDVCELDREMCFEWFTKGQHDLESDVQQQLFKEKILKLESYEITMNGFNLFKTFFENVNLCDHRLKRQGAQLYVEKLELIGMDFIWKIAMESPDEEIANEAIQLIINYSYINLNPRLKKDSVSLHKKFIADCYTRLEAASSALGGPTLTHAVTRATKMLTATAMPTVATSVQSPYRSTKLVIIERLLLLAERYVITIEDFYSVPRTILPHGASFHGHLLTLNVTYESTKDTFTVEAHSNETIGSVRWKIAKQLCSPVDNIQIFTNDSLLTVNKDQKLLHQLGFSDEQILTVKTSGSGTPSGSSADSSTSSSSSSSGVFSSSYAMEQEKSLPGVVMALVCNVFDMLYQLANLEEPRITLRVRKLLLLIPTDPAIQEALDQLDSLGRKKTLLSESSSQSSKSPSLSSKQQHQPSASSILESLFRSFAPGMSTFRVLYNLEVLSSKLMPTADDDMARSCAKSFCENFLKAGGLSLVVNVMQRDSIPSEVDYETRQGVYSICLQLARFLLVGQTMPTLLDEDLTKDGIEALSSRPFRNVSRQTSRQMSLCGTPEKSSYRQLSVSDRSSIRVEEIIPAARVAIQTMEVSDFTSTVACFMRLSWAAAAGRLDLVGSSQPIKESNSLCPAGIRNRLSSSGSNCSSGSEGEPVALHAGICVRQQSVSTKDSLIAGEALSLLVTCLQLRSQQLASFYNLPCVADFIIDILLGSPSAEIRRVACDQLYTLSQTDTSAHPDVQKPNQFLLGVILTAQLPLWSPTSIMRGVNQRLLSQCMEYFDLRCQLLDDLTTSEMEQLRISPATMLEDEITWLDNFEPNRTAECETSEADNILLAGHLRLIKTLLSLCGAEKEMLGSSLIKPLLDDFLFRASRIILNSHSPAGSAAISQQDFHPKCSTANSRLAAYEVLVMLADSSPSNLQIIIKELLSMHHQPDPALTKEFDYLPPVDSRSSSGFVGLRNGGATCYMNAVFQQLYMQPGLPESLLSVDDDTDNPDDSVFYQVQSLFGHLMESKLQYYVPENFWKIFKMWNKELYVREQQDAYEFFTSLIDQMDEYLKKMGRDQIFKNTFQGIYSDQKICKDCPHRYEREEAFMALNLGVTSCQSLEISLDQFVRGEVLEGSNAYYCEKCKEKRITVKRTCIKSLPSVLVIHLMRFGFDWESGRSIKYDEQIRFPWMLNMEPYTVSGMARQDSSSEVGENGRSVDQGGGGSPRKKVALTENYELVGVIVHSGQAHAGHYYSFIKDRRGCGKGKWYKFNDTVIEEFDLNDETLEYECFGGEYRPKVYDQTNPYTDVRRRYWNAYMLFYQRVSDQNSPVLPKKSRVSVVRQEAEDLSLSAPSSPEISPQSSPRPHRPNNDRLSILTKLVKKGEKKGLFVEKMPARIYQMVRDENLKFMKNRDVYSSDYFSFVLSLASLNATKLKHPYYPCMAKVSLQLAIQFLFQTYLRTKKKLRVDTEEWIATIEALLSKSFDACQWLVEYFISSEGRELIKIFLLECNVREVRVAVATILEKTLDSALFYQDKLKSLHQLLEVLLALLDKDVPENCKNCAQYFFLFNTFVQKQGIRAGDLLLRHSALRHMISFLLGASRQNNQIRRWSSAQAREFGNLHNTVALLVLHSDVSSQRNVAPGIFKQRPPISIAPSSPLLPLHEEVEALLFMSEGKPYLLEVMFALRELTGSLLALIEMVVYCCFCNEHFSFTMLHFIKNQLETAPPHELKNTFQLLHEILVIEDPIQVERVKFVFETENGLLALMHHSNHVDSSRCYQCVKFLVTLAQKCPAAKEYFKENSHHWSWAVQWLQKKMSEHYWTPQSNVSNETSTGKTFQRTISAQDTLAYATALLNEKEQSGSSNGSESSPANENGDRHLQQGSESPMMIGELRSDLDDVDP

CCN1C(=O)C2CN(C(=O)CCl)CCN2C1=O (stereo not given)
inactive: USP19 -0.175 | USP22 0.199 | USP24 -0.0184 | USP25 -0.141 | USP28 -0.324
